Here are results for 30 molecules from ChEMBL document CHEMBL4513216, “Probing the Open Global Health Chemical Diversity Library for Multistage-Active Starting Points for Next-Generation Antimalarials” (ACS Infect Dis, 2020).

Among all 69,000 compounds or so, about 8,600 (12%) showed an effect of 50% or more. Many of the other results were omitted from the sample, so strong results are more common in it than they were.

The assay has as its system Plasmodium berghei. In words: Screen against P. berghei liver stage (PbLuc), transformed with Luciferase, at 10uM. In kind it is functional, HepG2. The note with it: tested at 10 uM.
`O=C(c1ccc2[nH]ccc2c1)N1Cc2nc(CN3CCCC3)oc2C1`: the INHIBITION stood at 31.4%.

In the case of `O=C(C1CC1)N1CCCC1C1CCN(Cc2ccccc2)CC1` (stereo not given), the INHIBITION is recorded as -12.6%. Turning to `O=C(CCn1ncc2c(Cl)cccc21)NCCCO`, the INHIBITION is given as 49.9%. For `O=C(Nc1cc(Cl)ccn1)c1nc(N2CCCC2)ncc1Cl`, the INHIBITION is on record as -35%. As for `Cc1cccc(-c2nccn2C2CC(=O)N(C(C)C)C2)n1` (stereo not given), the figure is 25.9%; as for `COCC(=O)N1CCC2(CC1)CC(COC)N(Cc1ccccn1)C2` (stereo not given), 26.7%; as for `COc1ccc(-c2nc(CN3CC(n4cccn4)C3)no2)cc1`, 25.8%.

With `OCC1(O)CCN(c2ncccc2C(F)(F)F)CC1`, the INHIBITION turned out to be 24.2%. Under `O=C(O)C1(Cc2cccc(-c3ccc(F)cc3)c2)CCOCC1` stands -22.6%; under `Cc1nc(CN2CCC(N3CCN(C)C3=O)CC2)no1`, 11.2%. Regarding `CC(Nc1ccc(C(F)(F)F)cc1C#N)c1cccc(S(N)(=O)=O)c1` (stereo not given), the INHIBITION is 28.6%. Under `NC(=O)NCCC(=O)NCc1nn(-c2ccccc2)c2c1CCC2` stands 15.115%.

For `COc1ccc(N2CCCC3(C2)CN(c2nncs2)CCO3)cc1` (stereo not given), the INHIBITION is 65.6%.

With `COc1c(CNCc2cccc(Cn3cncn3)c2)c(C)nn1C`, the INHIBITION came to -21.8%. As for `CCC(CN1CCOCC1)n1cncc1-c1ccc2c(c1)CCN2CC` (stereo not given), the figure is 61.9%; as for `c1ccc(Cn2cncn2)c(CNCC2CNc3ccnn3C2)c1` (stereo not given), 36.4%; as for `CCc1ncc(C(=O)N2C[C@@H](C)O[C@@H](C)C2)cn1`, 24.8%. As for `Cc1nn(C)c(N(C)C)c1CNCC(O)COc1cccc(F)c1` (stereo not given), the figure is 83.2%. As for `CC(C)c1cc(N[C@H](C(N)=O)C(C)C)n2nccc2n1`, the INHIBITION is given as 55.2%. Under `CCn1cnnc1C1CCN(C(=O)c2ccnc(N(C)C)c2)CC1` stands 31.6%; under `Cc1nnc(NCC2(c3ccccc3)CC2)c(C#N)c1C`, 9.48%; under `CC(C)c1nn(C)c(N(C)C)c1CNC1CCCCNC1=O` (stereo not given), -4.13%. For the molecule `COc1ccc(C(=O)CCc2nc(C3CC3)no2)cc1F`, the INHIBITION stood at -19.1%. In the case of `OC1(CN2CCCCC2)CCN(c2cccc(C(F)(F)F)n2)C1` (stereo not given), the INHIBITION worked out at 46.7%. Regarding `Cc1noc(C)c1CN1CCCC1c1c(C)nn(C)c1Cl` (stereo not given), the INHIBITION came to -16%. As for `CCn1ncc(CN(C)C(=O)c2ccn(C)n2)c1C`, the figure is 30%. Regarding `Cc1cnn(CC2CCCN2CCCS(=O)(=O)N(C)C)c1` (stereo not given), the INHIBITION was found to be 2.97%. As for `c1cncc(COCc2nnc3n2CCN(Cc2cccs2)C3)c1`, the figure is -8.94%; as for `CCOc1cc(C(=O)N2CCCC(n3nc(C)nc3C)C2)ccn1` (stereo not given), -11.9%. Under `O=C(Nc1ccc2c(c1)OCO2)N1CCN(CCn2cccn2)CC1` stands 42.8%.
